Shown are actives, neighbours in structure and some others; about 4.1% of the full set was active somewhere.
DAX1 inh-1 – DAX1 (NR0B1) inhibitors on StAR promoter, primary screen, cell-based, luminescence, SF-1 (NR5A1), full-length DAX-1; HEK293T StAR-luciferase reporter, SF-1/DAX-1 repression relief; inhibition, % at 6.8 µM; actives 1.1% (n = 370,000);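 active = inhibition above the mean over all tested compounds plus 3 SD, cut at about 3.6% in these data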;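 also: 0% = DAX-1 cells with DMSO and 100% = cells lacking DAX-1 with DMSO; higher inhibition means more luminescence from relief of DAX-1 repression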
hcDAF-12 act – H. contortus DAF-12 nuclear receptor activators, primary screen, cell-based, luminescence, HEK293, lit1-tk-luc reporter; activation, % at 6.8 µM; actives 1.4% (n = 370,000); HEK293 hcDAF-12 lit1-tk-luc reporter; 0% DMSO, 100% Δ7-dafachronic acid;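 active = activation above the mean of all tested compounds plus 3 SD, cut at about 5.5% in these data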;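 also: 100% = response to 3 µM Δ7-dafachronic acid high control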
ssDAF-12 act – S. stercoralis DAF-12 nuclear receptor activators, primary screen, cell-based, luminescence, HEK293, GRIP1 co-expression, lit1-tk-luc; Nuclear hormone receptor DAF-12 (Strongyloides stercoralis); HEK293 ssDAF-12/GRIP1 lit1-tk-luc reporter; % of 3 µM dafachronic acid response; activation, % at 6.8 µM; actives 1% (n = 370,000); AID 652126, 2013;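 active = activation above the mean over all tested compounds plus 3 SD, cut at about 0.9% in these data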;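 also: 0% = DMSO-only wells and 100% = 3 µM delta7-dafachronic acid wells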
hgDAF12 agonist – H. glycines DAF-12 receptor agonists, primary screen, cell-based, luminescence, HEK293, GAL4 fusion, UAS-luciferase; Nuclear hormone receptor DAF-12 (Heterodera glycines), GAL4 fusion; HEK293 GAL4-hgDAF12 UAS-luciferase reporter, agonist luminescence; normalized to butyrate control; activation, % at 6.8 µM; actives 1.8% (n = 370,000);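 active = activation above a cutoff set at the mean of all screened compounds plus 3 SD, cut at about 10% in these data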;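 also: 0% = DMSO wells and 100% = sodium butyrate wells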
DAX1 inh-2 – DAX1 (NR0B1) inhibitors, primary screen, cell-based, HEK293, Gal4-DAX1, luciferase luminescence. HEK293 Gal4-DAX1 luciferase reporter. AID 504766, 2011. inhibition, % at 6.75 µM. actives 0.99% (n = 340,000);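 active = inhibition above the mean over all tested compounds plus 3 SD, cut at about 4.2% in these data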;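 also: 0% = DAX1-transfected cells with DMSO and 100% = empty-vector control cells with DMSO; inhibition shows as a rise in luminescence from relieved DAX1 repression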
Target sequence (P51843 207-470 limits assumed): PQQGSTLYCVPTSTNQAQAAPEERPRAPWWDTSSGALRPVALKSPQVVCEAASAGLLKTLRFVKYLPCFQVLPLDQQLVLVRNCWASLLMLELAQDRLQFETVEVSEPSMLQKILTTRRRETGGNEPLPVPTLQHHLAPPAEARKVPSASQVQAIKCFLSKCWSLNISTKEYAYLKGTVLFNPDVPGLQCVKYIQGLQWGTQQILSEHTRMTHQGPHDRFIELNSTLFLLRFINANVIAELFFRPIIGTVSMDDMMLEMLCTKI
* hit, by the source's call; · = no result shown.

SMILES | DAX1 inh-1 | hcDAF-12 act | ssDAF-12 act | hgDAF12 agonist | DAX1 inh-2
Cc1c(C(=O)OCC(=O)NC(C)c2ccccc2)oc2ccccc12 (centres undefined) | 2 | 5.7* | 1 | 1 | 1
Cc1ccc(C(=O)NC2CCCCN(Cc3cccc(Cl)c3)C2=O)c(C)c1 (centres undefined) | -1 | -2 | -1 | 2 | ·
Cc1cccc(NC(=O)C(=O)NCc2ccccn2)c1 | 2 | 0 | -1 | 10 | 4.3*
Nc1cc(=O)[nH]c2ncnn12 | 1 | 0 | -1 | -2 | 0
Cc1nc(-c2ccc(F)cc2)c(CC(=O)N2CCN(S(=O)(=O)c3cccc([N+](=O)[O-])c3)CC2)s1 | 1 | 0 | -1 | -2 | 1
Cc1ccc(-c2nc3c4ccccc4ccn3c2Cc2cccc(Cl)c2)cc1 | -1 | 2 | 1 | 7 | ·
Cc1cccnc1NC(=O)C(C)N1C(=O)c2ccccc2C1=O (centres undefined) | 0 | 0 | -1 | 1 | 7.5*
CSc1ccccc1C(=O)N1CCc2ccc(NC(=O)c3ccccn3)cc2C1 | 3 | 3 | -1 | 11* | 1
O=C(CCC(=O)Nc1nnc(C2CCCCC2)s1)Nc1ccc(F)cc1 | 1 | -1 | 0 | 3 | 2
Cc1noc(C)c1COc1cccc(C(=O)NCc2cccc(Cl)c2)c1 | -1 | -2 | -1 | -4 | 0
COc1ccc(-c2nc3ccc([N+](=O)[O-])cc3[nH]2)cc1 | 4.5* | 6.3* | 1.8* | 19* | 2
S=C(NCCc1ccccc1)NC1CCCCCC1 | 3 | 3 | 0 | 11* | 3
CS(=O)(=O)c1ccc2nc(NC(=O)c3ccc(S(=O)(=O)NCC4CCCO4)cc3)sc2c1 (centres undefined) | -2 | -1 | -2 | 2 | 5.4*
N#Cc1ccc(-c2nc3c4ccccc4ccn3c2Cc2ccsc2)cc1 | 0 | 3 | 1.5* | 3 | ·
CCN(CC)c1ccc(NC(=O)Nc2ccccc2)cc1 | 2 | 5 | 0 | 12* | 1
O=C1c2ccccc2NC(c2ccc(Br)o2)N1O (centres undefined) | 2 | 2 | 0 | 3 | 1
CCSc1nnc(NC(=O)c2ccc3ccccc3n2)s1 | 1 | 6.3* | 1.0* | 4 | 1
CC(C)[C@H](NC(=O)c1cccs1)C(=O)N1CCC[C@H]1C(=O)NCc1ccccc1 | 0 | 1 | -1 | -1 | ·
CCOC(=O)CNC(=O)c1ccc(OCC(F)(F)F)cc1 | 2 | 1 | 0 | 13* | 1
O=C1C2CSCN2C(=O)CN1CCCN1CCN(C(c2ccccc2)c2ccccc2)CC1 (centres undefined) | 0 | 0 | 1.2* | -1 | 0
C[C@H]1CN([C@@H](C)CO)C(=O)CCCn2nncc2CO[C@@H]1CN(C)C(=O)Nc1ccccc1F | 0 | 1 | 0 | 0 | ·
Cc1c(NC(=O)C2CCCN(S(=O)(=O)c3ccc(C(C)(C)C)cc3)C2)c(=O)n(-c2ccccc2)n1C (centres undefined) | 0 | -2 | -1 | -2 | ·
COc1cccc(/C=C(/C#N)c2nc3ccccc3[nH]2)c1OC(C)C(=O)O (centres undefined) | 1 | 4 | 1.0* | 5 | 7.0*
Cc1ccc(-c2nc(C3CCCN(S(=O)(=O)c4ccc(C)c(C)c4)C3)no2)cc1 (centres undefined) | 3 | 1 | 1.0* | 7 | ·
Cc1ccc(C(=O)NC2CCCCN(C(C)C)C2=O)cc1 (centres undefined) | -1 | 3 | -1 | -2 | ·
Cc1ccc(NC(=O)OCCN(C)C(=O)Nc2ccc(C)cc2C)c(C)c1 | -1 | -1 | -1 | -3 | ·
CC[C@]12CCCN3CCc4c(n(c5ccccc45)[C@@](O)(C(=O)OC)C1)[C@@H]32 | 1 | -1 | -1 | 2 | 5.0*
Cc1ccc(C(=O)Nc2nnc([C@H]3C[C@H](O)[C@@H](CO)O3)s2)cc1 | 2 | 1 | -1 | -2 | ·
